# Experimental data reported in article PMC7862700, “An all-to-all approach to the identification of sequence-specific readers for epigenetic DNA modifications on cytosine”.
# Legend:
# Test in all cases: DAPPL (digital affinity profiling via proximity ligation, sequencing); 10 mM Tris-HCl pH 7.5, 50 mM NaCl, 1 mM DTT, 4% glycerol, room temperature, 30 min; GST-TFs on glutathione beads, 16-mer random dsDNA library, 0.1% formaldehyde crosslink after washing; high values mean tight binding
# Conditions in all cases: protein: recombinant; tags: N-terminal GST; dsDNA, one strand shown
# FLI1 = molecular target: T1, FLI1 (Homo sapiens, UniProt Q01543 1-452)
# T1 sequence: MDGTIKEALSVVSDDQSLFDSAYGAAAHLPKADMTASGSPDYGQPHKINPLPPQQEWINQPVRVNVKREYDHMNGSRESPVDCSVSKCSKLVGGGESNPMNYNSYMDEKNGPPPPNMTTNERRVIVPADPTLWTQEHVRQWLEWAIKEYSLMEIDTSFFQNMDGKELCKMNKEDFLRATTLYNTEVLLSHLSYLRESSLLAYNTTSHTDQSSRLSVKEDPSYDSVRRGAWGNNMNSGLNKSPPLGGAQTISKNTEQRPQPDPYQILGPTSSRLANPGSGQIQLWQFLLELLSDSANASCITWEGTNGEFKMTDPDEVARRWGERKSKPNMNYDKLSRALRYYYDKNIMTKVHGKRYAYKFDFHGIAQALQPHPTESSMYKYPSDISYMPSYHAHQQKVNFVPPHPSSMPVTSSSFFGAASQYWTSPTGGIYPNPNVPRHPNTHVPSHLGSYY
# Method in brief: (§1)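 Human transcription factors fused to GST were expressed in yeast, captured on glutathione beads, given DNA barcodes and pooled with a GST-only negative control. Pools were incubated with 200 nmole of a 16-mer random double-stranded DNA library in Tris/NaCl/DTT/glycerol buffer at room temperature for 30 min. They were then washed, crosslinked with 0.1% formaldehyde, proximity-ligated (BsaI/T4 ligase, 1 h, 37 °C), PCR-amplified and sequenced on an Illumina NextSeq500. Binding signal is each 6-mer's read frequency for a factor divided by its frequency for the GST control.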
# ELK1 = molecular target: T2, ELK1 (Homo sapiens, UniProt P19419 1-428)
# T2 sequence: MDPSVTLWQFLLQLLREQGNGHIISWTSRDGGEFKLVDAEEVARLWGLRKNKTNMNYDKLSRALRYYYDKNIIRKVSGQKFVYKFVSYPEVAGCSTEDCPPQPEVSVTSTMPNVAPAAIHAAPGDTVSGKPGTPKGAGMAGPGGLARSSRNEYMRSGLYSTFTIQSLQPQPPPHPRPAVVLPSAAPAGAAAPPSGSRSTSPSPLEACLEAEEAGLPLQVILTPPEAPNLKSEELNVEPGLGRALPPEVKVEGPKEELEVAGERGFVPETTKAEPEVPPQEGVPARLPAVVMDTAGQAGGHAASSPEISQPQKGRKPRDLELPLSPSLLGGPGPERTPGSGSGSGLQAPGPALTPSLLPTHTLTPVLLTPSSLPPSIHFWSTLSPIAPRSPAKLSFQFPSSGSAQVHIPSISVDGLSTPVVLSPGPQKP
# Method in brief: as §1
# GABPA = molecular target: T3, GABPA (Homo sapiens, UniProt Q06546 1-454)
# T3 sequence: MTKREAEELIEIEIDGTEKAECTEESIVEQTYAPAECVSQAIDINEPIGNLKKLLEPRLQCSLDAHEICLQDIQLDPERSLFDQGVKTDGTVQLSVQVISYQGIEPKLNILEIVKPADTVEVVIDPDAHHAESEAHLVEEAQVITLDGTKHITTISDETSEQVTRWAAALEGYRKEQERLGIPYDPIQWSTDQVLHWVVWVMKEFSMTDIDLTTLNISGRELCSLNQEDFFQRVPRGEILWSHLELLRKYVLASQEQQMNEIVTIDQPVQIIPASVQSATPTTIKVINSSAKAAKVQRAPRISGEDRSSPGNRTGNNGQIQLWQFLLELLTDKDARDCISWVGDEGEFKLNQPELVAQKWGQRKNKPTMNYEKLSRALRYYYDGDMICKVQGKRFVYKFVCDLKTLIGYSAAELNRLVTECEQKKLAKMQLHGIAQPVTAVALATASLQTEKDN
# Method in brief: as §1
# ERG = molecular target: T4, ERG (Homo sapiens, UniProt P11308 1-479)
# T4 sequence: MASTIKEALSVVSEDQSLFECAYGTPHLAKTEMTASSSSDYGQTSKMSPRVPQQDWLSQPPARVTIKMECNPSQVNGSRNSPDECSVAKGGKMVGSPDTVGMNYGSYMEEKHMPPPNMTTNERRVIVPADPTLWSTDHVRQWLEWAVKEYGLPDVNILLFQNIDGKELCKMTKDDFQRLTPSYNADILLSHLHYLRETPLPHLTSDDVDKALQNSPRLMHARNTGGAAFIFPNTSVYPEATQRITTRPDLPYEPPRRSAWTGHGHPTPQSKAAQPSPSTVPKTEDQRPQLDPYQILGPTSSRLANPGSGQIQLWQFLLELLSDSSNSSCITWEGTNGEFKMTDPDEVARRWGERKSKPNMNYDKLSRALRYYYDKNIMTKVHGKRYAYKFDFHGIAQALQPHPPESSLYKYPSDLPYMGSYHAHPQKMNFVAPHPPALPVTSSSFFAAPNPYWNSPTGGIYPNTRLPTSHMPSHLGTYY
# Method in brief: as §1
# ELF1 = ELF1 (Homo sapiens, UniProt P32519 1-619)
# ELF1, sequence (P32519 whole entry): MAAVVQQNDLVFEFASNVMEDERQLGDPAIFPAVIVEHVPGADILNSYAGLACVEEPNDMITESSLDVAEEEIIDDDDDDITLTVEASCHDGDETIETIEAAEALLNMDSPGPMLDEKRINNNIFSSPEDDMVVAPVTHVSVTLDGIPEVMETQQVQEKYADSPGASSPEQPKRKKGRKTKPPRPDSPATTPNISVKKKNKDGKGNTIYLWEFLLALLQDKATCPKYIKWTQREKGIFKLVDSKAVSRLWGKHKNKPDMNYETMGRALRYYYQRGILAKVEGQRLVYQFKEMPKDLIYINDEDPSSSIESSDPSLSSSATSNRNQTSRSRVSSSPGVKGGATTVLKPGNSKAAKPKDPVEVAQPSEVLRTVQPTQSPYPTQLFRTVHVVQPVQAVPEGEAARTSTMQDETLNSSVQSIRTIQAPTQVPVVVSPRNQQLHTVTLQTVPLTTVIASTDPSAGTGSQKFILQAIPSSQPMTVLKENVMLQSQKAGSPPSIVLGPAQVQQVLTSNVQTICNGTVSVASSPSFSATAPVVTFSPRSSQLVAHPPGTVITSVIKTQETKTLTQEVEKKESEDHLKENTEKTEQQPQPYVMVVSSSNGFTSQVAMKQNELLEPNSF
# Method in brief: as §1
# EHF = molecular target: T5, EHF (Homo sapiens, UniProt Q9NZC4 1-300)
# T5 sequence: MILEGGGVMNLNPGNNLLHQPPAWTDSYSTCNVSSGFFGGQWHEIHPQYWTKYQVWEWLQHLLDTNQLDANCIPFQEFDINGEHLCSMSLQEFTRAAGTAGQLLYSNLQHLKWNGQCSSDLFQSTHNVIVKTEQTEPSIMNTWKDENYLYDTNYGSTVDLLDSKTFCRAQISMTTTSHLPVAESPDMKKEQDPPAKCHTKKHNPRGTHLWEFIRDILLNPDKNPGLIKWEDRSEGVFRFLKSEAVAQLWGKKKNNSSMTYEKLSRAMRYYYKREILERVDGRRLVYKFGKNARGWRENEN
# Method in brief: as §1
# SPI1 = SPI1 (Homo sapiens, UniProt P17947 1-270)
# Method in brief: as §1
# SPIB = SPIB (Homo sapiens, UniProt Q01892 1-262)
# SPIB, sequence (Q01892 whole entry): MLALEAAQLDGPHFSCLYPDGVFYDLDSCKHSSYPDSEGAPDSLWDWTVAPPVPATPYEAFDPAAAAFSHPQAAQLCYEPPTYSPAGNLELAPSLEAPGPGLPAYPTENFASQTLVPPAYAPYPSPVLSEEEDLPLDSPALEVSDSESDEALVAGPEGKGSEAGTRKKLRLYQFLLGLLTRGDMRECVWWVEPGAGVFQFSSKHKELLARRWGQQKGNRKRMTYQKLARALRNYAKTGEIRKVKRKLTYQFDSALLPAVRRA
# Method in brief: as §1
# ELK3 = molecular target: T6, ELK3 (Homo sapiens, UniProt P41970 1-407)
# T6 sequence: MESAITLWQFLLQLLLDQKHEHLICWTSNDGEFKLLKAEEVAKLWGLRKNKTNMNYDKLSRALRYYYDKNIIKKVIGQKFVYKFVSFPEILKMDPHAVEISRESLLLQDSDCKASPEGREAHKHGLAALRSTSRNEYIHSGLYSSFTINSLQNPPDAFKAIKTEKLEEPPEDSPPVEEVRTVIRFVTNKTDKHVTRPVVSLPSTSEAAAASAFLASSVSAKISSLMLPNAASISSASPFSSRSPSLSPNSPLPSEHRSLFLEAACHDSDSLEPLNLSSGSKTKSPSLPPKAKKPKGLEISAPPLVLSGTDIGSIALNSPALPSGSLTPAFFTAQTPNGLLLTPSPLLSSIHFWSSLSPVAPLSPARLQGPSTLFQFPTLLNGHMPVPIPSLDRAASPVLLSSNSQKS
# Method in brief: as §1
sequence,measurement,setting,value
CTATTT,binding signal,FLI1,"1.7 fold enrichment (6-mer frequency, TF over GST control)"
same,binding signal,ELK1,"1.67 fold enrichment (6-mer frequency, TF over GST control)"
same,binding signal,GABPA,"1.74 fold enrichment (6-mer frequency, TF over GST control)"
same,binding signal,ERG,"1.77 fold enrichment (6-mer frequency, TF over GST control)"
same,binding signal,ELF1,"1.58 fold enrichment (6-mer frequency, TF over GST control)"
same,binding signal,EHF,"1.85 fold enrichment (6-mer frequency, TF over GST control)"
same,binding signal,SPI1,"1.76 fold enrichment (6-mer frequency, TF over GST control)"
same,binding signal,SPIB,"1.81 fold enrichment (6-mer frequency, TF over GST control)"
same,binding signal,ELK3,"1.85 fold enrichment (6-mer frequency, TF over GST control)"
